# From ChEMBL document CHEMBL1157539, “Thousands of chemical starting points for antimalarial lead identification” (Nature, 2010)
# Test system: Plasmodium falciparum
# Test: GSK_TCMDC: Inhibition of Plasmodium falciparum 3D7 in whole red blood cells, using parasite LDH activity as an index of growth. Test compounds present at 2uM
# Assay type: functional
row,Structure (SMILES),Inhibition
1,Cc1ccn2c(C(=O)N3CCN(c4cccc5c4nc(-c4ccoc4)n5Cc4ccccn4)CC3)c(C)nc2c1,98%
2,C=CCc1ccccc1OCC(O)CN(C1CCCCC1)C1CCCCC1.Cl (stereo not given),93%
3,COc1cc(COc2c(C)nc(N)nc2N)cc(OC)c1OC.Cl,100%
4,COc1ccc(Nc2nccc(N3CCC(NC(=O)Nc4ccc5c(c4)OCO5)C3)n2)cc1 (stereo not given),98%
5,CCCCCCCCCN(CCC)C(=O)[C@@H]1OC(C(=O)OC(c2ccccc2)c2ccccc2)=C[C@H](NC(=O)OC(C)(C)C)[C@H]1NC(C)=O,91%
6,COc1ccccc1CCCN1C(=O)C(c2ccccc2)(c2ccccc2)N=C1N.O=C(O)C(F)(F)F,99%
7,Cl.NC(=O)c1sc(-n2cnc3ccc(OCC4CCNCC4)cc32)cc1OCc1ccccc1C(F)(F)F,100%
8,O=C(Nc1cccc(OC2CCN(Cc3ccccc3)CC2)c1)c1ccc([N+](=O)[O-])cc1.O=C(O)C(F)(F)F,100%
9,COc1ccccc1CCN1CCC(CN(C)Cc2ccc(O)c(Cl)c2)CC1,100%
10,COc1ccc2nccc([C@@H](O)CN3CCC(NC(=O)/C=C/c4cc(F)cc(Br)c4)CC3)c2c1,95%
11,O=C(/C=C/c1ccc(Cl)c(Cl)c1)NCCCCCCN1CCCN(C(=O)Nc2ccc(F)c(Cl)c2)CC1,98%
12,CCN(CCO)CCc1cccc(Nc2nccc(-c3c(-c4ccc(NC(=O)N(CC)CC)cc4)nn4ccccc34)n2)c1.Cl,100%
13,COc1ccc(Cl)cc1C(=O)Nc1ccc(-c2nc3ccccc3[nH]2)cc1,92%
14,CCCc1cc(Cc2cnc(N)nc2N)cc2c1OC(C)C2C.Cl (stereo not given),98%
15,CCCCCCN1CCCN(Cc2cccc(NC(=O)c3cc4ccccc4s3)c2)CC1.O=C(O)C(F)(F)F,88%
16,Cc1ccc(C)c(CN2CCC(CNC(=O)c3cc4ccc5cccnc5c4[nH]3)CC2)c1,95%
17,COc1ccc2nccc(NC(=O)C3(O)CCC(NCc4ncc5c(c4Cl)OCCO5)CC3)c2n1.Cl (stereo not given),83%
18,Cc1cnc(NCCc2ccc(F)cc2)nc1NCCC(=O)Nc1ccccc1.O=C(O)C(F)(F)F,89%
19,CCN(CCNC(=O)Nc1cc(C(F)(F)F)cc(C(F)(F)F)c1)c1cccc(C)c1,98%
20,NC1=NC2(CCCCC2)N(OCCCCCCN2C(=O)c3ccccc3C2=O)C(N)=N1,98%

row,Structure (SMILES),Inhibition
1,CC1CCN(C(=O)CSc2nc(-c3ccc(C(C)C)cc3)no2)CC1,98%
2,Cc1cccc2nc(-c3ccc(-c4cccc(CNCCCN5CCCC5=O)c4)s3)[nH]c12.O=C(O)C(F)(F)F,100%
3,Cl.Fc1cc(Cl)ccc1Nc1ccnc2cc(-c3ccc(CN4CCNCC4)o3)ccc12,100%
4,Cc1cc(-c2ccc3c(c2)CCN(CCC2CCC(NC(=O)/C=C/c4ccc(F)cc4)CC2)CC3)on1.Cl (stereo not given),98%
5,Cc1cccc2nc(-c3ccc(-c4ccc(NC(=O)NCc5ccc(F)cc5)cc4)cc3)[nH]c12,100%
6,CCC(CO)NCC(O)Cn1c2ccc(Br)cc2c2cc(Br)ccc21 (stereo not given),100%
7,Cc1ccc(S(=O)(=O)N2CCCN(C(=O)c3cc(-c4ccccc4)[nH]n3)CC2)cc1,96%
8,COc1ccc(Nc2nc(N/N=C/c3ccc(O)cc3)nc(Nc3ccc([N+](=O)[O-])cc3)n2)cc1,93%
9,Cc1[nH]c(C)c(-c2ccc(OCc3cccc(C(F)(F)F)c3)nc2)c(=O)c1Br,99%
10,Cc1cc(CN2CCC(N3CC(c4ccccc4)(c4ccccc4)OCC3=O)C2)ccc1O.O=C(O)C(F)(F)F (stereo not given),89%
11,c1ccc(Oc2ccc(Nc3ccnc4cc(-c5cccc(CNCCN6CCOCC6)c5)ccc34)cc2)cc1,100%
12,O=C(Cc1c[nH]cn1)Nc1ccc(-c2ccc(-c3nc4ccccc4[nH]3)s2)cc1,90%
13,O=C(O)C(F)(F)F.Oc1ccc(CCNc2nc(NCCCOc3cc(CN4CCCCC4)ccc3F)nc(N3CCNCC3)n2)cc1,100%
14,CCNC(=O)Nc1ccc(-c2ccc(-c3nc4cccc(C)c4[nH]3)s2)cc1,96%
15,CCCCNC[C@@H](O)[C@H](Cc1ccccc1)NC(=O)c1cc2c3c(c1)c(CC)cn3CCS(=O)(=O)N2C.O=CO,99%
16,CN1CCN(c2ccnc3ccc(NC(=O)Cc4ccc(OCc5ccccc5)cc4)cc23)CC1,100%
17,COc1ccccc1CCNc1nc(C)cc(N[C@@H](CC(C)C)C(=O)NCc2cccc(F)c2)n1.O=C(O)C(F)(F)F,94%
18,O=C(/C=C/c1ccc(Cl)c(Cl)c1)NCCCCCN1CCCN(C(=O)Nc2cc(Cl)cc(Cl)c2)CC1,96%
19,Cc1cc(O)nc(NC(=N)NOCc2ccccc2)n1,100%
20,CCN(CC)CCN(Cc1ccc(-c2ccc(C(F)(F)F)cc2)nc1)C(=O)Cn1cc(Cc2cnn(C)c2)c(=O)n2nc(-c3ccccc3)cc12.O=C(O)C(O)C(O)C(=O)O,97%
